ELG1 genotoxic = qHTS screen for small molecules that induce genotoxicity in human embryonic kidney (HEK293T) cells expressing luciferase-tagged ELG1; Potency, µM (highest dose often 46 µM), for the others: at the top dose activity change, positive = activation, most hits filed as activators; AID 504466, 2011; 1.3% of 330,000 active; HEK293T ELG1-luciferase reporter, luminescence, 16 h; note: % of control where 0% means no effect; nearly all actives have a fitted effect of over 60% in size
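Cells (2,000/well) expressing the ELG1-luciferase fusion are dosed by pin tool and kept 16 hr at 37 °C, 5% CO2. Signal comes from ONE-Glo luciferase reagent after 30 min at room temperature.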
Rab9 promoter act = qHTS Assay for Rab9 Promoter Activators | 2.8% of 320,000 active | Huh7 Rab9 promoter-luciferase reporter, luminescence, 24 h | Potency, µM (titrated, usually from 9.22 µM), for the others: at the highest dose activation, negative = inhibition, actives largely listed as activators; note: % of control where 0% means no effect; nearly all actives have a fitted effect of over 60% in size
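Measured in stably transfected Huh7 cells bearing a Rab9 promoter–luciferase construct: 24 h compound treatment at 37 °C, followed by luminescence detection.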
p53 reactivation = qHTS assay for re-activators of p53 using a Luc reporter; AID 504706, 2011; Potency, µM (titrated, usually from 92.2 µM), without a hit: at the top dose activity change, positive = activation, most hits filed as activators; 0.063% of 320,000 active; H1299 p53-A138V BP100-luciferase reporter, luminescence, 24 h; note: % of control where 0% means no effect; nearly all actives have a fitted effect of over 45% in size
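p53-null H1299 cells stably carrying temperature-sensitive p53-A138V and a BP100-luciferase reporter were pinned with compounds (4-point, 1:5 series) and held 24 hrs at 37 deg C. Luminescence was read 10 min after detection reagent.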
NPC1 promoter act = qHTS Assay for NPC1 Promoter Activators | 2.4% of 320,000 active | Potency, µM (series often up to 9.22 µM), for the others: top-dose activation, most hits filed as activators | Huh7 NPC1 promoter luciferase reporter, 24 h; note: % of control where 0% means no effect; nearly all actives have a fitted effect of over 60% in size
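Quantitative HTS used a cell-based reporter: Huh7 cells stably bearing the NPC1 promoter upstream of luciferase were treated with compounds for 24 h, and promoter activation was read as luminescence.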
FLuc modulator = qHTS profiling assay for firefly luciferase inhibitor/activator using purifed enzyme and Km concentrations of substrates (counterscreen for miR-21 project) | Luciferin 4-monooxygenase (Photinus pyralis), P08659 | Potency, µM (series often up to 57.5 µM), for inactives: top-dose activity change, negative = inhibition, actives largely listed as inhibitors | 6.9% of 360,000 active | purified FLuc, Km substrates, luminescence inhibition;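 note: plate controls were vehicle for no effect and reference inhibitor for full effect; nearly all actives have a fitted effect of over 55% in size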
Target sequence (P08659 whole entry, looked up): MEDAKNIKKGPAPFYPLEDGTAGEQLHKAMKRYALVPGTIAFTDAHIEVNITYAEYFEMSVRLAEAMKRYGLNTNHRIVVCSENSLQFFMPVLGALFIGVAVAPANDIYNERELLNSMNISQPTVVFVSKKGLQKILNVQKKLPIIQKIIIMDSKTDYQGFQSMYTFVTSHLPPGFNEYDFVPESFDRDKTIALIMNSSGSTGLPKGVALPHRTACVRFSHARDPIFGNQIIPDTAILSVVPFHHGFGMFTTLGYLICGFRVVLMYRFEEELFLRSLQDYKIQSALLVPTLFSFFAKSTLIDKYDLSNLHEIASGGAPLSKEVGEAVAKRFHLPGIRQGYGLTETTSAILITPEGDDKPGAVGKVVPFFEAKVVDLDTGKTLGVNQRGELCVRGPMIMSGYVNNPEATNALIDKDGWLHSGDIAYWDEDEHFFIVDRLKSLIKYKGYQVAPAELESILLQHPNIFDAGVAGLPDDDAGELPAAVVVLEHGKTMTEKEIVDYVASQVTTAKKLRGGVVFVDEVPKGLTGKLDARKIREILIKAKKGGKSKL
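Biochemical qHTS of compounds, final roughly 60 µM downward over six points, against 10 nM purified firefly luciferase using Km concentrations of substrates (10 uM D-luciferin, 10 uM ATP) in Tris acetate pH 7.5 buffer; luminescence output.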
SMN2 splice enh = qHTS Assay for Enhancers of SMN2 Splice Variant Expression; HEK293 SMN2-luciferase splicing reporter, luminescence, 30-36 h; Potency, µM (highest dose often 46.1 µM), inactives show at the top dose activity change, positive = activation, usual class: activators; 2.8% of 210,000 active; AID 1458, 2008; note: % of control where 0% means no effect; nearly all actives have a fitted effect of over 55% in size
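qHTS luciferase splicing reporter: luminescence rises when SMN2 exon 7 is included in transfected HEK293 cells. Compound exposure lasted 30-36 h at 37C, with 4.5 mM final sodium butyrate as control, followed by a ONE-Glo read.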
Active calls of the source: *; ? = inconclusive; . = not tested or not shown; [ ] = another dose, or the depositor's remark. Only some compounds are listed: those with a hit (about 7.4% of all), similar ones and a draw of the others. Calls come from the whole dose curve; as a rule, active = well fitted curve in the direction sought with a large enough effect; inconclusive = small, poorly fitted or top-dose-only effect, or another doubt; inactive = no such curve, though single readings can be large; an effect the other way counts as inactive or inconclusive. Potency is the fitted concentration of half-maximal effect.

SMILES | ELG1 genotoxic | Rab9 promoter act | p53 reactivation | NPC1 promoter act | FLuc modulator | SMN2 splice enh
COc1cc(/C=C(\C#N)c2nc3ccccc3[nH]2)ccc1OCc1ccc(F)cc1 | . | . | . | . | 5.0% | 13.9%
Cc1ccc(N=Nc2[nH]c3ccccc3c2O)cc1 | ? | 19.4% | ? | 5.2% | ? | 12.6µM*
CCOc1cc(C(=S)N2CCCCC2)ccc1OCC(=O)NCc1ccccc1 | 0.5% | -5.8% | -3.3% | 0.8% | 16.9µM* | -26.2%
Nc1cccc(CCc2nc3cc4ccccc4cc3[nH]2)c1 | 18.4µM* | 1.58µM* | ? | 26.9% | 19µM* | 5.62µM*
COc1cc(OC)c(C(=O)O/N=C(\N)c2cccc(C)c2)cc1OC | 6.3% | 0.5%[1.84 µM] | 21.2% | 3.8% | ? | .
C#CC(C)(CC)NC(=O)Cn1nnc(-c2ccc(OCc3ccccc3Cl)cc2)n1 (centres undefined) | . | . | . | . | -18.5% | -19.4%
COC(=O)c1ccc(-n2c(C)cc(C(=O)CSc3ccc(NC(C)=O)cc3)c2C)cc1 | -8.4% | -1.9% | 3.4% | -0.4% | -12.3% | -12.2%
CC(C)(C)c1ccc(-c2ncccc2O)cc1 | 9.8% | 18.0% | 18.3% | 21.7% | 13.5µM* | .
CC(=O)Nc1cccc(NC(=O)c2ccc(Br)cc2)c1 | 5.0% | ? | 18.3% | 18.9% | 23.9µM* | 17.0%
Nc1cc(N)nc(SCCc2ccccc2)n1 | ? | 16.2% | . | 22.0% | ? | .
COc1ccc(NC(=O)c2oc3ccccc3c2NC(=O)c2ccc3c(c2)OCO3)cc1 | 1.5% | 16.3% | 9.0% | 12.0% | 9.53µM* | 23.5%
Cc1ccc(C(=O)N2CCN(c3ccc(NC(=O)c4cc(C)cc(C)c4)cc3)CC2)cc1 | 0.4% | -7.2% | 3.7% | -3.4% | 3.4% | .
Nn1c(SCc2c(F)cccc2F)nnc1-c1ccccn1 | 16.4µM* | 3.16µM* | 6.9% | 2µM* | 13.5µM* | .
COc1ncnc2sc(-c3ccccc3)cc12 | ? | 3.16µM* | ? | ? | 12µM* | ?
c1ccc(C(c2ccccc2)N2CCCC3(CCNCC3)C2)cc1 | . | . | . | . | . | -11.6%
COc1ccc(OCC(=O)c2c[nH]c3ccccc23)cc1 | 18.2% | ? | 1.6% | ? | 3.79µM* | 25.8%
CCC(=O)N1CCN(c2ccc(NC(=O)COc3ccc(CC)cc3)cc2)CC1 | -1.4% | 6.3% | -1.1% | 7.0% | -0.6% | .
CSc1ccc(/C=C/c2nc3ccccc3n2S(=O)(=O)c2cccc(Cl)c2)cc1 | . | . | . | . | 0.0757µM* | ?
Cc1c(CC(=O)N[C@@H](C)C(=O)O)c(=O)oc2cc3occ(-c4ccccc4)c3cc12 | -6.4% | -2.3% | -2.0% | -0.7% | 21.3µM* | .
CCOC(=O)c1ccc(NC(=O)CSc2nnc(NC(=O)c3ccc(S(=O)(=O)N4CCOCC4)cc3)s2)cc1 | 9.1% | 2.7% | 4.3% | 11.3% | 1.69µM* | ?
O=C(Nc1cccnc1Cl)c1noc2c1CCc1ccccc1-2 | 27.0% | 3.16µM* | 6.2% | 2.51µM* | ? | .
CC(C)C[C@@H](CSc1ccccc1)N1CCN(C)CCC1=O | 5.3% | 24.8% | 17.4% | 21.9% | -13.9% | .
COC(=O)c1ccc(/C=C/c2ccc3cccc(OC(C)=O)c3n2)cc1 | ? | 3.55µM* | ? | 3.98µM* | 3.79µM* | 15.8µM*
Cc1csc(B(O)O)c1 | . | . | . | . | . | -2.6%
COc1ccccc1NC(=O)Cn1cnc2c(cnn2-c2ccccc2)c1=O | 2.5% | -1.5% | -0.7% | -11.8% | -5.7% | -30.3%
SMILES | ELG1 genotoxic | Rab9 promoter act | p53 reactivation | NPC1 promoter act | FLuc modulator | SMN2 splice enh
Cc1cccc(C2=N/C(=C\c3cccs3)C(=O)O2)c1 | 3.4% | 2.1% | -0.8% | -1.5% | 2.13µM* | 1.3%
C/C(=N/OC(=O)C1CC12CCC2)c1ccc(Br)cc1 (centres undefined) | -3.8% | 1.9% | 0.6% | -0.6% | 6.75µM* | 14.8%
C/C(=N/NC1=NCCN1)c1cn(C2=NCCN2)nc1C | . | . | . | . | . | -15.8%[9.22 µM]
O=C(Nc1cccc(F)c1)c1ccc(CSc2ccccc2)o1 | 19.2% | 20.7% | ? | 23.4% | 19µM* | ?
CCOc1ccc2c(c1)c(=O)c(C(=O)c1ccc3c(c1)OCO3)cn2Cc1cccc(F)c1 | . | . | . | . | -2.8% | -13.3%
CC(Cc1ccccc1)NC(=O)/C=C/c1ccc([N+](=O)[O-])cc1 (centres undefined) | -0.6% | 1.5% | 4.3% | -0.7% | 2.3% | -4.6%
COC(=O)c1ccc(NC(=O)c2cn(-c3cccc(C)n3)cn2)cc1 | 3.2% | -0.3% | 2.3% | 3.7% | 3.1% | -11.6%
CCc1ccc(-c2nn[nH]n2)cc1 | 9.4% | 19.5% | ? | 1.7% | 13.5µM* | 5.5%
COc1ccc(C2=NOC(CN3C(=O)c4ccccc4S3(=O)=O)C2)cc1 (centres undefined) | ? | 0.891µM* | ? | 1.26µM* | 2.13µM* | ?
COc1ccc(NC(=O)Nc2ccc(OCC(=O)N3CCOCC3)cc2)cc1OC | 4.5% | 4.7% | 4.6% | -5.1% | 13.5µM* | .
O=C(NCc1ccccc1Cl)c1ccccc1NC(=O)c1nsc2ccccc12 | . | . | . | . | 16.9µM* | .
C=CCn1cccc(C(=O)Nc2ccc(C)cc2)c1=O | ? | 2.82µM* | ? | 4.47µM* | 10.7µM* | .
CC(C)(C)C(=O)NC(=S)Nc1cccc(C(=O)O)c1 | ? | 0.794µM* | -5.2% | 2.82µM* | 19µM* | .
Cc1cc(C)n(-c2nc(NC(C)(C)C)nc(NC(C)(C)C)n2)n1 | -4.3% | -4.5% | 3.5% | -1.3% | -0.2% | -48.9%
COc1cccc(C=Nc2cc(C)cc(C)c2)c1O | 0.0% | -3.0% | 23.0% | 1.1% | 1.7% | 6.1%
COc1ccccc1N1CCN(C(=O)CSc2nc3ccccc3[nH]2)CC1 | -5.2% | -0.2% | 2.2% | 0.9% | 8.6% | -13.7%
COc1cc(CSc2ncc(CO)n2Cc2ccc(C)cc2)cc(OC)c1 | . | . | . | . | -11.3% | .
COC(CNC(=O)c1cccc2c1C(=O)N(Cc1cccnc1)C2)OC | 0.0% | -5.5% | 0.9% | -3.8% | 0.1% | 0.0%
CC(=O)Nc1ccc(C(=O)COC(=O)c2ccco2)c(F)c1 | 3.7% | -7.7% | 23.5% | -4.1% | 13.5µM* | .
COc1ccccc1CC(NC(C)=O)C(=O)NC1CCN(C(=O)c2ccc(C)cc2)CC1 (centres undefined) | 0.5% | 4.7% | 2.5% | 1.9% | 0.4% | .
